Measured values taken from ChEMBL document CHEMBL3988442, “University of Dundee, Small-Polar-MMV Screening Library” (2021).

target: AMP-activated protein kinase, AMPK (Homo sapiens) (UniProt P54646+O43741+P54619+Q9UGJ0+Q9Y478+Q13131+Q9UGI9); experiment: AMP-dependent Kinase enzyme assay. An in vitro enzyme assay that detects ADP turnover that is directly proportional to AMPK activity. This uses naive AMPK that is activated during the assay with MK-8722; type: functional; design: scale not given: direction of the effect not stated beside the values; conditions: 30 µM

SMILES	Percent Effect
Cn1cccc1CN(C(=O)Cc1cccs1)C1CC1	-4.04%
CC(C)(CN1CCC2(CCNCC2)CC1)N1CCOCC1	0.354%
CC(O)CN1CCN(Cc2coc(-c3cccc(Cl)c3)n2)CC1 (centres undefined)	-7.56%
Cc1cc(C2CCCN(CCC(=O)N3CCc4ccccc43)C2)n[nH]1 (centres undefined)	-4.69%
CCN(Cc1ccc2c(c1)OCO2)c1ncc(S(N)(=O)=O)s1	1.52%
CN(Cc1ccsc1)C(=O)c1nc(N2CCCC2)ncc1Cl	-1.6%
O=C(CNC1(CCO)CCOCC1)Nc1ccc(F)cc1F	-0.128%
CN(C)C(C(=O)N1CCC(c2ncc[nH]2)CC1)c1ccc2c(c1)OCO2 (centres undefined)	1.17%
O=C(NCC1CCOC1)c1cc(-c2ccccc2Cl)[nH]n1 (centres undefined)	2.35%
Cc1cnn(C2CCCN(C(=O)c3cc[nH]n3)C2)c1 (centres undefined)	-0.778%
Cc1cccc(C(C(=O)NC(C)(C)CN2CCCC2)N(C)C)c1 (centres undefined)	-15.9%
CCOCCC(=O)NCC1CCCO1 (centres undefined)	0.034%
Cn1cc(CC(=O)N2CCCC(c3cc(C(F)(F)F)[nH]n3)C2)cn1 (centres undefined)	-6.59%
CN1CSC[C@H]1C(=O)N1CCC(CCc2ccccc2)CC1	-1.47%
CCc1nnc2n1CCN(c1nc(C)cc(N(C)C)n1)C2	-7.79%
COCc1ccccc1C(=O)OCc1noc(C)n1	6.88%
O=C(C1CCCO1)N1CCC(Cn2cc(C3CCCC3)nn2)CC1 (centres undefined)	3.98%
Cc1ccc(Oc2cc(CN)ccn2)cc1C	-98.1%
CCc1ccc(CN2CCOC(Cc3cccc(F)c3)C2)nc1 (centres undefined)	5.27%
